Results on seven molecules are retold here after PubChem BioAssay (Tox21).

Unmarked numbers belong to inactive results. Inconclusive results are not listed. The source made the active and inactive calls. Unless noted, the call rests on the fitted dose curve; in most records, active means well fitted curve in the direction sought with a large enough effect in the repeat runs; inconclusive means weak or mixed curves; inactive means no such curve, though single readings can be large; an effect the other way counts as inactive or inconclusive.

Test [1] can be described thus: qHTS assay to identify small molecule agonists of H2AX (AID 1224845; active means well fitted activation curve with a large enough effect in the signal ratio in the repeat runs, not every such curve was filed as active; the % refers to the signal ratio; further: potency means the concentration at half of the fitted maximal effect). In short, it runs like this: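 Wild-type CHO-K1 cells plated overnight, then exposed 3 hr at 37C to compounds at 15 concentrations (0.76% DMSO). Lysed, then HTRF anti-pH2AX(S139)-cryptate/anti-H2AX-d2 detection after 24 hr at room temperature; emissions 665 and 620 nm.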
(In general: In qHTS, concentration-response curves come from the screen itself.)

Test [2] is described as follows: qHTS assay to identify small molecule agonists of the hypoxia (HIF-1) signaling pathway (AID 1224846; active means well fitted activation curve with a large enough effect in the signal ratio in the repeat runs, not every such curve was filed as active; the % refers to the signal ratio). In short, it runs like this: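 Reporter induction in HRE-bla ME-180 cells is taken as agonism: cells sit 5 hrs after plating, receive compounds or DMSO only, incubate 17 hrs at 37C under 5% CO2, and are loaded with CCF4-AM for beta-lactamase FRET measurement.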

Test [3] in a line: qHTS assay to identify small molecule agonists of H2AX - cell viability counter screen (AID 1224847; calls by dose curve; further: top concentration of the series differs between compounds; nearly all actives have a fitted effect of over 30% in size). In short, it runs like this: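 Wild-type CHO-K1 cells (10% FBS medium) were plated overnight at 37C, exposed to compounds at 15 concentrations for 3 hr at 37C (0.76% DMSO final), and viability was read as CellTiter-Glo luminescence after 30 min at room temperature.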
A short description of test [4]: qHTS RealTime-Glo MT Cell Viability Assay in HepG2 cells - 24 hour (AID 1224867). Further: nearly all actives have a fitted effect of over 50% in size. A digest of the protocol:
(§1)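 Compound treatment began 5 h after plating HepG2 cells (600/well) with NanoLuc luciferase and prosubstrate. Plates stayed at 37 C for 40 h; luminescence was captured at six time points, 0 h through 40 h.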

The nature of test [5]: qHTS RealTime-Glo MT Cell Viability Assay in HEK293 cells - 32 hour (AID 1224868). Further: nearly all actives have a fitted effect of over 50% in size. Further: potency means the concentration at half of the fitted maximal effect. In short, it runs like this:
(§2)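 Quantitative high-throughput screen of the Tox21 10K library in HEK293: cells and RealTime-Glo reagents plated together, compound added at 5 h, luminescence monitored through 40 h at 37 C.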

Test [6] can be described thus: A CellTox Green Cytotoxicity Assay to monitor cytotoxicity in HEK293 cells - 0 hour (AID 1224869). Further: nearly all actives have a fitted effect of over 50% in size. Further: potency means the concentration at half of the fitted maximal effect. A digest of the protocol: (§3)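 Tox21 screen in HEK293: membrane-impermeant cyanine dye fluoresces on binding dead-cell DNA; compound pinned 5 h post-seeding, plates held at 37 C, signal read repeatedly through 40 h.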
The nature of test [7]: qHTS RealTime-Glo MT Cell Viability Assay in HepG2 cells - 40 hour (AID 1224870). Further: nearly all actives have a fitted effect of over 50% in size. A digest of the protocol:
(§4)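 HepG2 cells mixed with RealTime-Glo MT reagents (NanoLuc plus cell-permeant prosubstrate) were seeded at 600 cells/well, incubated 5 h at 37 C/5% CO2, then pinned with compounds in DMSO; nonlytic luminescence tracked viability during 40 h treatment.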

Test [8] in a line: A CellTox Green Cytotoxicity Assay to monitor cytotoxicity in HEK293 cells - 40 hour (AID 1224871). Further: nearly all actives have a fitted effect of over 45% in size. Further: potency means the concentration at half of the fitted maximal effect. A digest of the protocol:
as §3

The nature of test [9]: qHTS RealTime-Glo MT Cell Viability Assay in HEK293 cells - 16 hour (AID 1224872). A digest of the protocol: as §2
The nature of test [10]: qHTS RealTime-Glo MT Cell Viability Assay in HepG2 cells - 8 hour (AID 1224873). Further: nearly all actives have a fitted effect of over 55% in size. In short, it runs like this: as §4
Test [11] can be described thus: qHTS RealTime-Glo MT Cell Viability Assay in HEK293 cells - 40 hour (AID 1224874). Further: nearly all actives have a fitted effect of over 50% in size. Further: potency means the concentration at half of the fitted maximal effect. The following applies: RealTime-Glo luminescence; max response: active compounds read low. In short, it runs like this: (§5)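 HEK293 + NanoLuc + prosubstrate, 600 cells/well; 5 h, 37 C/5% CO2; compound 23 nL in DMSO by pintool; 37 C; luminescence read at 0, 8, 16, 24, 32 and 40 h time points.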

Test [12] is described as follows: A CellTox Green Cytotoxicity Assay to monitor cytotoxicity in HEK293 cells - 24 hour (AID 1224875). Further: nearly all actives have a fitted effect of over 45% in size. Further: potency means the concentration at half of the fitted maximal effect. In short, it runs like this:
as §3

Test [13] is described as follows: qHTS RealTime-Glo MT Cell Viability Assay in HepG2 cells - 32 hour (AID 1224877). Further: nearly all actives have a fitted effect of over 55% in size. In short, it runs like this: as §1
Test [14] is described as follows: A CellTox Green Cytotoxicity Assay to monitor cytotoxicity in HepG2 cells - 24 hour (AID 1224878). Further: nearly all actives have a fitted effect of over 45% in size. Further: potency means the concentration at half of the fitted maximal effect. A digest of the protocol:
(§6)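 Measurements at 0, 8, 16, 24, 32 and 40 h of treatment captured CellTox Green fluorescence in HepG2 cells that had been co-plated with reagent and preincubated 5 h at 37 C/5% CO2.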

A short description of test [15]: A CellTox Green Cytotoxicity Assay to monitor cytotoxicity in HepG2 cells - 40 hour (AID 1224879). Further: nearly all actives have a fitted effect of over 40% in size. In short, it runs like this: as §6
Test [16] in a line: qHTS RealTime-Glo MT Cell Viability Assay in HEK293 cells - 0 hour (AID 1224880). Further: top concentration of the series differs between compounds; nearly all actives have a fitted effect of over 45% in size. In short, it runs like this:
as §5

The nature of test [17]: A CellTox Green Cytotoxicity Assay to monitor cytotoxicity in HEK293 cells - 32 hour (AID 1224881). Further: nearly all actives have a fitted effect of over 40% in size. Further: potency means the concentration at half of the fitted maximal effect. A digest of the protocol: as §3
Test [18] can be described thus: qHTS assay to identify small molecule agonists of the estrogen related receptor (ERR) signaling pathway from Tox21 library (AID 1224849; calls by dose curve; further: nearly all actives have a fitted effect of over 15% in size). The conditions noted are these: ERR reporter cell line, ONE-Glo luciferase, 18 h; at 92.4 µM (top of the series) unless noted. A digest of the protocol:
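Tox21 compounds tested for ERR agonism in an NTP reporter cell line: 18 h treatment at 37 C, then ONE-Glo luminescence.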

The nature of test [19]: A CellTox Green Cytotoxicity Assay to monitor cytotoxicity in HepG2 cells - 16 hour (AID 1224876). Further: nearly all actives have a fitted effect of over 45% in size. Further: potency means the concentration at half of the fitted maximal effect. In short, it runs like this: as §6
On the % scale 0 is the no-effect control and ±100 the full control effect.

For the molecule `CC(=O)/C=C/C1C(C)=CCCC1(C)C` (stereo not given), the Potency entry in [1], in test [3], in test [4], in [5], in test [6] and in [7] was “inactive” throughout. Besides, the Potency entry in test [8], in test [9], in test [10], in test [12], in test [13] and in test [14] was “inactive” throughout. In addition, the Potency result in [15], in test [16] and in [17] was “inactive” in each case. Also, the molecule was called inactive in [2]. The max response in test [11] was 0%.

For `CC(C)(C)C(=O)OCOP(=O)(COCCn1cnc2c(N)ncnc21)OCOC(=O)C(C)(C)C`, the Potency in test [1] was 0.277 µM (active); in test [5], 0.756 µM (active); in test [11] it was 0.848 µM (active). In test [2], the molecule was called inactive. Moreover, the Potency entry in test [3], in [4], in test [6], in test [7], in test [8] and in test [10] was “inactive” throughout. Also, the Potency result in [12], in test [19], in test [13], in test [14], in test [15] and in [16] was “inactive” in each case. Moreover, the Potency result in test [17] was “inactive”. In addition, in test [18], the activity change, positive = activation was -1.22% [at 42.5 µM].

As to `CCN(CC)C(C)=O`, the Potency result in test [1], in [3], in test [5], in [6], in test [7] and in [8] was “inactive” throughout. The Potency result in [9], in test [10], in test [12], in [19], in test [13] and in [14] was “inactive” throughout. Besides, the Potency result in [15], in test [16] and in [17] was “inactive” in each case. The outcome in test [2] was inactive. For the same molecule, the activity change, positive = activation in test [18] was 2.9%. Moreover, the max response in test [11] is 1.69%.

In the case of `CCCCCCOC(=O)CCC`, the Potency result in [1], in [3], in [4], in test [5], in test [6] and in test [7] was “inactive” each time. In addition, the Potency result in [8], in [9], in [10], in test [12], in [19] and in test [13] was “inactive” throughout. Further, the Potency entry in test [14] and in test [17] was “inactive” in each case. Moreover, the molecule was classed as inactive in test [2]. In addition, the max response in [11] is 6.13%.

As to `CC(=O)NCCCS(=O)(=O)O`, the Potency result in [1], in [3], in test [4], in test [5], in test [7] and in test [9] was “inactive” in each case. Further, the Potency result in [10], in test [13] and in [16] was “inactive” in each case. Further, the molecule was classed as inactive in test [2]. For the same molecule, the Potency was 18.9 µM (active) in [6]; 16.9 µM (active) in test [8]; 16.9 µM (active) in [12]; 18.9 µM (active) in test [19]; 18.9 µM (active) in [14]; 15 µM (active) in test [17]. Further, the max response in test [11] is 14.9%.

As for `c1ccc(CNCc2ccccc2)cc1`, the Potency result in [1], in [3], in [5], in [6], in test [7] and in test [8] was “inactive” each time. Besides, the Potency result in test [9], in [10], in test [12], in [19], in test [13] and in test [14] was “inactive” throughout. Besides, the Potency result in test [15], in test [16] and in [17] was “inactive” in each case. Further, the molecule was classed as inactive in [2]. Besides, in test [11], the max response is -7.12%.

For `FC(F)(F)C(F)(F)C(F)(F)C(F)(F)C(F)(F)C(F)(F)CCI`, the Potency entry in test [1], in [3], in test [4], in [5], in test [6] and in test [7] was “inactive” each time. The Potency entry in [9], in test [10], in test [12], in test [19], in test [13] and in [14] was “inactive” each time. Also, the Potency entry in [15], in test [16] and in test [17] was “inactive” throughout. In addition, in test [2], the outcome was inactive. The max response in test [11] was -0.265%.
